# G9a block – blocks human histone lysine methyltransferase G9a; Potency, µM (doses to about 102 µM), inactives show at the highest dose activity, negative = inhibition, most hits filed as inhibitors; 8.8% of 350,000 active; Q96KQ7; G9a H3K9 monomethylation, AlphaScreen, 2 h; AID 504332; note: % is set by controls: 0 for no effect and ±100 for the full control effect; nearly all actives have a fitted effect of over 75% in size
# Target sequence (Q96KQ7 913-1193 limits assumed): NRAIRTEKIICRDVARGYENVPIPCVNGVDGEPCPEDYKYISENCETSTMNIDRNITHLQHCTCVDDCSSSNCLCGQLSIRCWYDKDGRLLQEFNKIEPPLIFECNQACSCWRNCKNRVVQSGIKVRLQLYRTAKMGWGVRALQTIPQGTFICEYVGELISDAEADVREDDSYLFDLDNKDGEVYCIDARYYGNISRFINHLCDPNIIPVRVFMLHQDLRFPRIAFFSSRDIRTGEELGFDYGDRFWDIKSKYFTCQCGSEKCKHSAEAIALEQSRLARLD
#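 Readings reflect AlphaScreen signal from monomethyl-H3K9 antibody detection. HMT at 20 nM; substrate b-H3K9 500 nM; cofactor SAM 20 uM; 2 h RT reaction; compounds tested as titrations in qHTS with 15 min preincubation.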
# HP1b binding inh – blocks HP1-beta chromodomain binding to methylated histone tails | Potency, µM (top dose mostly 114 µM), for inactives: at the top dose activity change, negative = inhibition, usual class: inhibitors | AlphaScreen HP1-beta / biotin-H3K9me3 peptide binding | 0.56% of 390,000 active | P83916; note: nearly all actives have a fitted effect of over 70% in size
# Target sequence (P83916 whole entry, looked up): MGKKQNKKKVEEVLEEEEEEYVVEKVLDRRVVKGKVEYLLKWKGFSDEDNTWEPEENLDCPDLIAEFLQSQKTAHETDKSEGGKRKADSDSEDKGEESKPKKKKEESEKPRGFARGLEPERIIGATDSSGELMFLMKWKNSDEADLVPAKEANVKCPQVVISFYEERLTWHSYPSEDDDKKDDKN
#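 HP1-beta protein (50 nM final) preincubated 30 min at room temperature with biotinylated H3(1-18)K9me3 peptide (50 nM) in PBS pH 7.4, 0.01% Tween-20, then compound added for 30 min. AlphaScreen streptavidin donor/nickel chelate acceptor beads (10 ug/mL final), 30 min dark, luminescence read.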
# JMJD2A Tudor inh – blocks the human JMJD2A Tudor domain; O75164; AlphaScreen JMJD2A-Tudor / H3K4me3 peptide binding; Potency, µM (titrated, usually from 114 µM), for the others: at the highest dose activity change, negative = inhibition, hits mostly inhibitors; 4.4% of 390,000 active; AID 504339; note: % is set by controls: 0 for no effect and ±100 for the full control effect; nearly all actives have a fitted effect of over 50% in size
# GLS inhibitor – inhibitors of human glutaminase (GLS) | O94925 | GLS enzymatic activity, qHTS titration | Potency, µM (titrated, usually from 45.5 µM), inactives show top-dose activity change, negative = inhibition, usual class: inhibitors | 0.21% of 410,000 active; note: % is set by controls: 0 for no effect and ±100 for the full control effect
#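 hKGA in 45 mM KH2PO4 pH 8.2, 0.02% Tween-20 with pin-transferred compounds; 1 mM L-glutamine (stock) plus glutamate oxidase/HRP/Amplex Red coupling added. Fluorescence read initially and after 30 min at RT.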
# BAZ2B block – BAZ2B (human) inhibition | Q9UIF8 | AlphaScreen BAZ2B-H3K14Ac peptide displacement | Potency, µM (top dose mostly 114 µM), without a hit: top-dose activity change, negative = inhibition, actives largely listed as inhibitors | 4.4% of 360,000 active | AID 504333; note: % is set by controls: 0 for no effect and ±100 for the full control effect; nearly all actives have a fitted effect of over 60% in size
#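 AlphaScreen displacement of biotin-H3(5-23)K14Ac peptide (50 nM final) from BAZ2B (50 nM final) in PBS pH 7.4, 0.01% Tween-20; complex preformed 30 min RT, then compounds (top 110 uM) 30 min RT, beads 20 min dark.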
# * = called active by the depositor; ? = inconclusive; . = not tested or not shown; [ ] = another dose, or the depositor's remark. Sampled rows, rich in hits. Any-hit rate of the full collection: about 10%. Calls come from the whole dose curve; as a rule, active = well fitted curve in the direction sought with a large enough effect; inconclusive = small, poorly fitted or top-dose-only effect, or another doubt; inactive = no such curve, though single readings can be large; an effect the other way counts as inactive or inconclusive. Potency is the fitted concentration of half-maximal effect.
SMILES,G9a block,HP1b binding inh,JMJD2A Tudor inh,GLS inhibitor,BAZ2B block
CCC1(c2ccccc2)NC(=O)N(CC(=O)Nc2cccc(S(=O)(=O)N3CCCCC3)c2)C1=O (stereo not given),45µM*,4%,-32%,-1%,-26%
CCN(C(=O)c1sc2nc3n(c(=O)c2c1C)CCCC3)c1ccccc1F,13µM*,79%,-26%,2%,-3%
OCCN(Cc1ccccc1)CC1CCCCC1,11µM*,14%,22µM*,0%,?
Cc1ccc(CSc2nnc(-c3ccc4c(c3)OCO4)o2)cc1,5%[59 µM],30%,11%,-2%,10%
CCCC1=Nc2cc(C(=O)N3CCCC3)ccc2Sc2ccc(C)cc21,-6%,-12%,18µM*,4%,?
CCCCCOc1ccc(C2C(C(=O)c3ccc(C)o3)=C(O)C(=O)N2c2cc(C)on2)cc1 (stereo not given),45µM*,16%,?,1%,-20%
CCOc1ccccc1C(=O)Oc1c(Sc2ccccc2)c(C)nn1C(C)(C)C,-1%[59 µM],57%,-2%,-5%,8%
COc1cc(OC)cc(C(=O)Oc2ccc(/C=N/Nc3nc4ccccc4s3)cc2OC)c1,28µM*,1%,-29%,-1%,-11%
O=C(Nc1cccc([N+](=O)[O-])c1)c1ccc2nc(N3C(=O)CCC3=O)sc2c1,11µM*,7%,-24%,.,?
O=C(Nc1cc(Br)c(O)c(Br)c1)c1cccc(NC(=O)c2ccco2)c1,40µM*,9%,-29%,5%,50µM*
CC1CCCN(Cc2c(O)ccc3c2O/C(=C\c2ccco2)C3=O)C1 (stereo not given),3.5µM*,-10%,?,103%,?
CC1=C(C(=O)Nc2ccccc2C)C(c2ccc(C)o2)n2c(s/c(=C/c3ccccc3)c2=O)=N1 (stereo not given),-50%,19%,-6%,-6%,-29%
COc1ccc(N/N=C(/C#N)S(=O)(=O)c2nsc(C)c2C#N)cc1,?,-11%,?,37%,?
CCOc1cc(CN2CCc3c([nH]c4ccccc34)C2)ccc1OC,11µM*,?,3.2µM*,0%,50µM*
COc1ccc(NC(=O)CN(c2cccc(C)c2C)S(=O)(=O)c2ccccc2)cc1OC,-45%[59 µM],-3%,?,6%,?
O=C(Nc1cccnc1)OCc1ccccc1,20%,56%,-5%,-4%,?
COc1ccccc1-n1nc(C)cc1N,3%,34%,-18%,22%,4%
CC(=O)Nc1ccc(NC(=O)c2ccc(CN3CCc4ccccc4C3)cc2)cc1,12%,9%,-8%,3%,-23%
CCc1ccccc1N(CC(=O)O)S(C)(=O)=O,7%[59 µM],16%,-32%,2%,?
O=c1[nH][nH]c(=S)n1C1CCCCC1,1.1µM*,3.5µM*,2.5µM*,?,25µM*
COCCN=C1Sc2nc3ccc(C)cc3cc2CN1Cc1cccs1,9%,75%,8%,0%,20%
CCCCN(C(=O)C(C)N1C(=O)c2ccccc2C1=O)c1c(N)n(CC(C)C)c(=O)[nH]c1=O (stereo not given),3%[59 µM],23%,-11%,3%,37%
O=c1cc(CN2CCN(c3ccc(O)cc3)CC2)nc2scc(-c3ccccc3)n12,10µM*,?,-35%,?,-30%
COc1ccc2c(CNCc3ccc(Cl)cc3)c(C(=O)O)n(Cc3ccccc3C)c2c1,-24%[59 µM],47%,-10%,-1%,-21%
Cc1nc(N2C(=O)c3oc4ccccc4c(=O)c3C2c2ccccc2F)sc1C (stereo not given),15%[59 µM],50%,-4%,-2%,11%[57.1 µM]
SMILES,G9a block,HP1b binding inh,JMJD2A Tudor inh,GLS inhibitor,BAZ2B block
COc1ccc(-c2nc3n(n2)C(c2ccccc2)C(C(=O)Nc2cccnc2)=C(C)N3)cc1 (stereo not given),-30%[59 µM],25%,-10%,12%,-8%
CCCOC(=O)C1=C(C)NC2=C(C(=O)C(C(=O)OC)C(C)C2)C1c1ccc(N(CC)CC)cc1 (stereo not given),3.5µM*,-6%,-32%[57.1 µM],27%,?
COc1cc(C2/C(=C(\O)c3ccc4c(c3)OCCO4)C(=O)C(=O)N2CCN2CCOCC2)cc(OC)c1OC (stereo not given),.,12%,?,0%,-12%
COc1cccc(NC(=O)CSc2nc(O)c(C)c(=O)n2-c2ccc(C)cc2)c1,-3%,0%,79µM*,4%,-20%
COc1ccccc1CNC(=O)c1ccc(Br)o1,35µM*,52%,-19%,2%,-3%
C=CCn1c(C(C)NC(=O)c2ccccc2C)n[nH]c1=S (stereo not given),20µM*,44%,7.9µM*,3%,-4%
CN(C)c1ccc(O)c2c1C[C@H]1C[C@H]3[C@@H](N(C)C)C(=O)C(C(N)=O)=C(O)[C@]3(O)C(=O)C1=C2O,8.9µM*,.,.,.,.
COc1ccc(NC(=O)c2ccccc2N(Cc2ccccc2)S(C)(=O)=O)cc1OC,.,15%,-5%,1%,6%
C(=N\Nc1ccccn1)/c1ccc(N2CCOCC2)cc1,-18%,-6%,?,?,?
COc1ccc(CNC(=O)CSc2nnc(-c3ccc(NC(C)=O)cc3)n2C)cc1,11%[59 µM],31%,5%,3%,-36%
O=[N+]([O-])c1ccc(Cl)c(/C=N/N2CCN(C3c4ccccc4-c4ccccc43)CC2)c1,27%[0.501 µM],-12%,?,7%,-35%
O=C(Nc1ccccc1F)c1ccc(-c2cccc([N+](=O)[O-])c2)o1,-10%,17%,-15%,11%,-20%
COc1ccc(Cc2n[nH]c(=S)n2Cc2ccccc2)cc1Cl,6.3µM*,-18%,56µM*,-25%,?
COc1cc([N+](=O)[O-])cc(/C=N/NC(=O)CC#N)c1O,50µM*,.,.,.,8.9µM*
COc1ccc(NC(=O)c2cccs2)cc1,-10%[59 µM],36%,-3%,4%,-2%
O=[N+]([O-])c1cc(/C=N/N2CCN(c3ccccc3)CC2)ccc1Cl,-18%[59 µM],38%,-3%,4%,?
CCOc1ccc(CC(=O)NNC(=S)Nc2ccccc2)cc1Br,25µM*,48%,22%[11.4 µM],4%,1%
Cc1nc2cc(C(F)(F)F)ccc2n1CCNc1nc(-c2ccc(F)cc2)cs1,28µM*,3%,?,7%,?
O=c1[nH]c2cc3c(cc2cc1CN(CCc1ccccc1)Cc1nnnn1C1CCCC1)OCCO3,16µM*,.,.,.,-18%
Nc1nnc(CC(=O)N/N=C\c2cc([N+](=O)[O-])ccc2O)s1,?,29%,?,-2%,28µM*
COCCNCC(=O)Nc1nc(C)cs1,8.9µM*,15%,?,39%,32µM*

# Source: PubChem BioAssay
